A selection: hits, their analogues and other compounds. The true share with any hit is near 5.2%.
Tau fibril FP – qHTS for Inhibitors of Tau Fibril Formation, Fluorescence Polarization | actives 0.39% (n = 280,000) | K18 P301L tau heparin fibrillization, Alexa594 FP, 6 h | Potency, µM (highest dose often 57.7 µM), for inactives: top-dose activity, negative = inhibition, hits mostly inhibitors; note: potency is the fitted concentration of half-maximal effect; nearly all actives have a fitted effect of over 55% in size
Target sequence (P10636 561-689 P618L limits assumed): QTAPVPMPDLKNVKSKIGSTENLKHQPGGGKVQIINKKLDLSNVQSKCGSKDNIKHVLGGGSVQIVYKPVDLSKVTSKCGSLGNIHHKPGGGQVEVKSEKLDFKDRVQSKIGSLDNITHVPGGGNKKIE
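Quantitative HTS format: compounds meet 15 uM recombinant K18 P301L tau and Alexa 594-tau tracer in 100 mM sodium acetate pH 7; 20 uM heparin triggers fibrillization at 37 C over 6 hr; FP gives the signal.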
Tau fluor counter – Counterscreen qHTS for Inhibitors of Tau Fibril Formation, Fluorescence Polarization; actives 0.93% (n = 280,000); tau K18 P301L Alexa594 fluorescence, heparin fibrillization; Potency, µM (series often up to 57.7 µM), for the others: top-dose activity change, negative = decrease; note: potency is the fitted concentration of half-maximal effect; nearly all actives have a fitted effect of over 55% in size
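Human tau K18 P301L (15 uM unlabeled, 0.24 uM Alexa 594-labeled) in 100 mM sodium acetate pH 7 with 20 uM heparin, 6 hr at 37 C. ThT 30 uM added, 1 hr ambient; Alexa 594 FP and total fluorescence read at 555/632 nm.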
Sfp inh – qHTS Assay for Inhibitors of Bacillus subtilis Sfp phosphopantetheinyl transferase (PPTase). 4'-phosphopantetheinyl transferase ffp (Bacillus subtilis), Q9F4F7. Biochemical Sfp PPTase activity, qHTS. Potency, µM, without a hit: largest response in the series, negative = inhibition, hits mostly inhibitors. actives 3.5% (n = 310,000). AID 1490, 2009;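 note: the enzyme is Sfp with the accession as filed and its product quenches rhodamine fluorescence; potency is the fitted concentration of half-maximal effect; 0% = enzyme reaction without inhibitor and -100% = no enzyme wells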
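Buffer: 50 mM Hepes-Na pH 7.6, 10 mM MgCl2, 0.01% Nonidet P-40, 0.01% BSA. Enzyme 15 nM, pre-exposed to compound 15 min; substrates then added and fluorescence change tracked over 30 min.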
Coupling enz – qHTS Assay for Inhibitors of Fructose-1,6-bisphosphate Aldolase from Giardia Lamblia: Coupling assay counterscreen | coupling enzyme system counterscreen, AmpLite Red fluorescence | actives 0.67% (n = 290,000) | AID 2472, 2010 | activity change, negative = inhibition, % at 58.2 µM, hits read low; in the data active = activity change below about -30%
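Compounds tested against the coupling enzymes alone at 57.5 uM final; readout was AmpLite Red fluorescence (525/598 nm) after 20 min at RT.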
Tau ThT inhib – qHTS for Inhibitors of Tau Fibril Formation, Thioflavin T Binding; Microtubule-associated protein tau (Homo sapiens), P10636; recombinant tau K18 P301L (four-repeat tau fragment), heparin-induced fibrillization, ThT fluorescence; Potency, µM (series often up to 57.4 µM), for the others: at the top dose activity, negative = inhibition, usual class: inhibitors; actives 2.1% (n = 270,000); note: potency is the fitted concentration of half-maximal effect; nearly all actives have a fitted effect of over 55% in size
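Tau K18 P301L fragment (15 uM unlabeled plus 0.24 uM Alexa 594-labeled) in 100 mM sodium acetate pH 7 with compound, fibrillization induced by 20 uM heparin for 6 hr at 37 C. Thioflavin T (30 uM) added, fluorescence read after 1 hr (ex 450, em 510 nm).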
The depositor's hits bear a star; ? = inconclusive; . = not tested or not shown; ! = a repeat was not active; [ ] = another dose, or the depositor's remark. Unless noted, calls come from the whole dose curve; as a rule, active = well fitted curve in the direction sought with a large enough effect; inconclusive = small, poorly fitted or top-dose-only effect, or another doubt; inactive = no such curve, though single readings can be large; an effect the other way counts as inactive or inconclusive. Unless noted, % is set by controls: 0 for no effect and ±100 for the full control effect.

SMILES	Tau fibril FP	Tau fluor counter	Sfp inh	Coupling enz	Tau ThT inhib
N#CC1=C(N)SC(N)=C(C#N)C1c1cccc(Oc2ccccc2)c1	-15%	?	28µM*	-16	?
C=CCc1cccc(/C=N/NC(=O)CNc2ccccc2)c1O	?	?	6%	-1	4%
CCCOc1ccc(C(=O)Nc2ccc(N3CCN(C(=O)c4ccco4)CC3)cc2)cc1	.	.	8%	.	.
N=C(N)c1ccc(N2CCN(C3CCN(CC(=O)O)CC3)CC2)cc1	1%	-9%	12%	0	-9%
CCOc1cc(/C=N\Nc2ccc([N+](=O)[O-])cc2)ccc1OCC(=O)Nc1ccc(C)c(C)c1	12%	?	-10%	-1	2.2µM*
Clc1ccc(SCc2cn3ccccc3n2)cc1	0%	-7%	10%	0	?
CN(C)Cc1ccccc1-c1cncnc1Nc1ccccc1	.	.	11%	3	.
CCc1ccc(NC(=O)CC2C(=O)N(c3cccc(OC)c3)C(=O)N2Cc2ccc(F)cc2)cc1 (stereo not drawn)	?	?	.	.	13%
COC(=O)CCC(=O)Nc1ccc(N=Nc2ccccc2)cc1	-11%	?	-40%	1	11µM*
C/C(Cc1ccccc1)=N\NC(=O)c1ccccn1	.	.	50µM*	3	.
CC(C)(C)c1ccc(CNc2cc(N3CCOCC3)ccc2[N+](=O)[O-])cc1	28µM*	4µM*[quencher]	-6%	-4	7.1µM*
Cc1ccc(-c2cc(-c3ccc(F)cc3)nc(N)c2C#N)o1	-10%	-20%	8.9µM*	-14	?
C=CCCC(=O)Nc1nc(C)c(-c2csc(Nc3cc(OC)ccc3OC)n2)s1	13%	14µM*[quencher]	1%	1	14µM*
COCCn1c(CNC(=O)c2ccc(C)cc2)nc2cccnc21	3%	-6%	.	.	1%
CC(=O)CSc1nsc(SCC(C)=O)c1C#N	?	-28%	-15%	3	16µM*
O=C1c2ccccc2C(Nc2ccc(S(=O)(=O)N3CCCCC3)cc2)N1Cc1ccco1 (stereo not drawn)	8%	-21%	40µM*	2	-17%
COc1ccc(CNc2ccc(Br)cc2)cc1	8%	?	56µM*	-4	?
O=C1CS/C(=N/N=C/c2c[nH]c3ccccc23)N1	1%	-6%	6%	0	.
COc1ccccc1/C=C/C(C)=O	-6%	-3%	15%	5	-10%
CCN1/C(=C/c2sc(-c3ccccc3C)c[n+]2C)Sc2ccccc21	2%	-1%	1%	2	?
S=c1[nH]nc(COc2ccccc2)n1/N=C/c1ccccc1Br	.	.	2%	6	.
N#Cc1ccc(CN2CCC3(CC2)CCN(C(=O)c2ccco2)CC3)cc1	.	.	31%	2	.
O=C(Nc1cc(NC(=O)c2ccccc2Cl)ccc1Cl)c1ccccc1	-16%	?	.	.	-1%
CCNCc1ccccc1OCc1ccccc1	3%	3%	22%	5	4%
COc1ccc(-c2cc(C3C4C=CCCC4(C)C(=O)N3Cc3ccccc3)ccc2F)cc1 (stereo not drawn)	.	.	-28%	1	.
SMILES	Tau fibril FP	Tau fluor counter	Sfp inh	Coupling enz	Tau ThT inhib
CN(C)c1ccc(C(=S)NC2CCCCC2)cc1	-1%	-16%	20µM*	1	?
CC[n+]1c(/C=C/C=C/N(C(C)=O)c2ccccc2)sc2cc(OC)ccc21	12%	4µM*[fluorescent]	45µM*	1	13µM*
N#Cc1c(/N=C/c2cc3ccccc3s2)sc2c1CCC2	-1%	-7%	-28%	1	1.3µM*
O=C(NCc1cccnc1)c1ccc(-c2ccccc2[N+](=O)[O-])o1	-3%	-6%	3%	-16	0%
CCCCCC(=O)Nc1nc(C)c(-c2csc(Nc3cc(Cl)ccc3OC)n2)s1	2%	?	-5%	-2	?
COCCn1c(=O)c(CCc2ccccc2)nc2cnc(Oc3cccc(Cl)c3)nc21	.	.	0%	2	.
COc1ccc(C2=NN(C(N)=S)C(c3ccco3)C2)cc1 (stereo not drawn)	-6%	-24%	11µM*	0	?
Cc1ccc(OCc2nc(-c3ccc(C(=O)N4CCN(c5ccccc5F)CC4)cc3)oc2C)cc1	?	-5%	.	.	-13%
Cc1cccc(C(=O)Nc2cccc(OC(=O)c3cccc(C)c3)c2)c1	?	?	14%	2	-11%
O=c1cc(CSc2nc3ccccc3[nH]2)c2ccccc2[nH]1	-9%	-13%	-26%	-11	-10%
c1ccc(Nc2nc(-c3ccoc3)nc3ccccc23)cc1	.	.	-18%	0	.
O=C(Nc1sc2c(c1C(=O)NC1CC1)CCCCCC2)c1ccco1	-8%	-15%	40µM*	4	?
COC(=O)[C@H](CC(C)C)NC(=O)c1cc2c(cn1)[nH]c1ccccc12	.	.	45µM*	6	.
CC(=O)Nc1ccccc1-c1nc2ccccc2n(CC(=O)Nc2ccc(C)c(Cl)c2)c1=O	11%	-4%	.	.	-3%
CN(C(=O)COC(=O)c1ccc2c(c1)NC(=O)CS2)C1CCS(=O)(=O)C1 (stereo not drawn)	-1%	6%	-9%	-2	2%
C=CCn1c(O)c(CN2CCN(Cc3ccccc3)CC2)c(C)c(C#N)c1=O	?	-23%	-29%	-42*	16µM*
C=CCSC1=N/C(=C\c2ccc(C(=O)O)cc2)C(=O)S1	?	-13%	40µM*	7	?
COc1ccc2c(c1)c1c(c(=O)n(-c3ccccc3)c(=O)n1CC(=O)Nc1ccc(F)cc1)n2C	?	5%	.	.	12%
CC(C)(C)C(=O)Nc1cccc(C(=O)OCc2cc(=O)n3nc(C4CCCCC4)sc3n2)c1	5%	-8%	.	.	?
